Screening results (PubChem)
TDP1 cell noCPT: qHTS for Inhibitors of human tyrosyl-DNA phosphodiesterase 1 (TDP1): qHTS in cells in absence of CPT. AID 686978, 2013. 420,000 compounds, 15% hits. DT40 Tdp1-/- hTDP1 cells, no CPT, ATP luminescence, 48 h. Potency, µM (top dose mostly 46.2 µM), most hits filed as inhibitors; note: nearly all actives have a fitted effect of over 55% in size
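Stably hTDP1-transfected Tdp1-null chicken DT40 cells were treated with library compounds minus camptothecin and grown for at least 48 hr at 37 °C, after which cellular ATP was quantified by luminescence.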
PLK1 PBD inh: qHTS for Inhibitors of PLK1-PDB (polo-like kinase 1 - polo-box domain): Primary Screen; Serine/threonine-protein kinase PLK1 (Homo sapiens), P53350; Plk1 PBD binding of FITC phosphopeptide, fluorescence polarization; Potency, µM, hits mostly inhibitors; 360,000 compounds, 2.8% hits; note: series mostly up to about 57 µM; nearly all actives have a fitted effect of over 65% in size
Target sequence (P53350 whole entry, looked up, the tested form may be a part): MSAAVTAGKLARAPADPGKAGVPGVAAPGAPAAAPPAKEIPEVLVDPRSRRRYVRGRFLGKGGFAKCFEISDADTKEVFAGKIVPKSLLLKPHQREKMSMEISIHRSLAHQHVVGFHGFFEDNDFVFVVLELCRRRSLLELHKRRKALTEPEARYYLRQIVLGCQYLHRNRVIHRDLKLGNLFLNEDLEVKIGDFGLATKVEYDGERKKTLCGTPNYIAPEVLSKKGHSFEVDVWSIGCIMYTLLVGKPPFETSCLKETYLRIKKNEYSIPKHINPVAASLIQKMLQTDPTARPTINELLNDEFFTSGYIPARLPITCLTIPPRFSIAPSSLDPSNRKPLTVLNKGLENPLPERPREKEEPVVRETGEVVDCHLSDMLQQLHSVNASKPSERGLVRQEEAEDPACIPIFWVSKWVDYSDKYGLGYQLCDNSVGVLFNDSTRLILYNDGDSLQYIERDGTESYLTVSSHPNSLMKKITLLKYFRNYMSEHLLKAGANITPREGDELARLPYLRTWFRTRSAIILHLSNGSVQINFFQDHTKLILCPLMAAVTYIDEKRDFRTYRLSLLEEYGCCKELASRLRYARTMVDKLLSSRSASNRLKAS
KAT2A inh: qHTS Assay for Inhibitors of GCN5L2 | GCN5L2 HAT assay, ThioGlo1 CoA-SH fluorescence | Potency, µM (highest dose often 58.9 µM), hits mostly inhibitors | Histone acetyltransferase KAT2A (Homo sapiens), Q92830 | 390,000 compounds, 0.21% hits
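Titration-based screen in which CoA formation is detected via maleimide probe ThioGlo1 (50uM) turning fluorescent on thiol reaction; substrates H3(1-25) 75uM and acetyl-CoA 70uM, GCN5L2 20nM, 20 min incubation at room temperature.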
TDP1 inh: qHTS Assay for Inhibitors of Tyrosyl-DNA Phosphodiesterase (TDP1); Tyrosyl-DNA phosphodiesterase 1 (Homo sapiens), Q9NUW8; recombinant TDP1, AlphaScreen DNA substrate cleavage; Potency, µM (series often up to 130 µM), most hits filed as inhibitors; 350,000 compounds, 0.28% hits; note: nearly all actives have a fitted effect of over 40% in size
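Compounds were preincubated with Tdp1 (1 nM final) for 15 min at room temperature before substrate (15 nM final) started a 5 min reaction; beads (10 ug/ml final) were then added for 10 min before AlphaScreen detection.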
VDR inh: Inhibitors of the vitamin D receptor (VDR): qHTS | 400,000 compounds, 0.93% hits | Potency, µM, actives largely listed as inhibitors | Vitamin D3 receptor (Homo sapiens), P11473 | VDR-SRC2-3 peptide fluorescence polarization, 2 h
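Fluorescence polarization assay of small-molecule disruption of VDR binding to coregulator peptide SRC2-3. Compounds and controls pin-transferred, then read after 2 h incubation at ambient room temperature.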
TDP1 cell CPT: qHTS for Inhibitors of human tyrosyl-DNA phosphodiesterase 1 (TDP1): qHTS in cells in presence of CPT. chicken DT40 Tdp1-/-;hTDP1 cells + 20 nM CPT, ATP luminescence, 48 h. 420,000 compounds, 12% hits. AID 686979, 2013. Potency, µM (top dose mostly 46.2 µM), most hits filed as inhibitors; note: nearly all actives have a fitted effect of over 55% in size
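Cell growth measured by CellTiter-Glo luminescence after a minimum 48 h, 37 C compound exposure with 20 nM CPT in Tdp1-knockout DT40 cells stably expressing hTDP1, seeded 400/well; qHTS titration format.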
Numbers stand for hits; – = inactive; ? = inconclusive; · = no result shown; ! = not active in a repeat; [ ] = another dose, or the depositor's remark. Most compounds without a hit are left out; they make up all but 18% or so of the library. Calls come from the whole dose curve; as a rule, active = well fitted curve in the direction sought with a large enough effect; inconclusive = small, poorly fitted or top-dose-only effect, or another doubt; inactive = no such curve, though single readings can be large; an effect the other way counts as inactive or inconclusive.

SMILES | TDP1 cell noCPT | PLK1 PBD inh | KAT2A inh | TDP1 inh | VDR inh | TDP1 cell CPT
O=C(CN1C(=O)C2C3C=CC(C4CC34)C2C1=O)Nc1cccc2ncccc12 (stereo unspecified) | – | 30µM | – | – | – | 21µM
Cc1cc2n(n1)CCC(=O)N2Cc1ccc(C(=O)Nc2cc(Cl)ccc2C)cc1 | 21µM | · | – | – | – | ?
Cc1ccc(CNC(=O)C2CCCN(S(=O)(=O)c3ccc4c(c3)oc(=O)n4C)C2)cc1 (stereo unspecified) | ? | · | – | – | – | –
CCN(CC)C(=O)c1sc2c(c1C)c(=O)n(CCc1ccccc1)c(=O)n2Cc1cccc(Cl)c1 | 15µM | · | – | – | – | 23µM
COC(=O)[C@@H]1CCCN1C(=O)c1cc(NC(=O)c2ccccc2)cc2ncn(C3CCCC3)c12 | – | · | · | · | · | –
Fc1ccc(N2CCN(Cc3cccn3-c3nnc(N4CCN(C5CCCCC5)CC4)s3)CC2)cc1 | – | · | – | – | – | –
COc1ccc(Nc2nc(C)nc3c2nnn3Cc2ccccc2)cc1OC | 23µM | – | ? | – | – | ?
CC(OC(=O)c1ccccn1)C(=O)Nc1nc(-c2ccc(F)c(F)c2)cs1 (stereo unspecified) | 23.1µM | – | – | – | – | 25.9µM
CCC(C)NC(=O)c1ccc(CSCc2ccc(Cl)cc2)o1 (stereo unspecified) | 26µM | – | – | · | – | –
CCOC(=O)c1cc(-c2ccccc2)n(CCC(=O)Nc2ccc(C(F)(F)F)cc2)c1C | 7.31µM | · | – | – | – | 7.31µM
Cn1c(COc2ccc3ccccc3c2)nnc1SCC(=O)OC1CCCCC1 | – | – | – | – | – | –
COc1ccc(NC(=O)/C(=C\c2ccc(OC)c(OC)c2)NC(=O)c2ccco2)cc1 | – | – | – | – | – | –
COc1ccc(OCC(=O)Nc2cccc3ncccc23)cc1 | – | – | – | – | – | ?
CC(=O)c1cc(NC(=O)c2ccc([N+](=O)[O-])cc2)c(=O)oc1C | 23.1µM | – | – | – | – | ?
Nc1nonc1C(=O)NCCNCc1ccccc1OCc1ccccc1F | 21µM | – | – | – | – | ?
Cc1cccc(C)c1NC(=O)c1nc(S(C)(=O)=O)ncc1N(Cc1ccc(F)cc1)Cc1ccco1 | ? | · | – | – | – | ?
C[C@H](NC(=O)c1ccccc1)C(=O)Nc1nc(-c2ccccn2)cs1 | ? | – | – | – | – | 25.9µM
CC(NC(=O)C(c1ccccc1)c1ccccc1)c1ccccc1 (stereo unspecified) | – | – | · | · | – | –
O=C1NN(c2ccccc2)C(=O)/C1=C\c1cccn1-c1ccc(Cl)c([N+](=O)[O-])c1 | – | ? | – | – | – | –
Cc1nc(NCc2cccc3c2OCO3)sc1-c1ccn(CC2CCCN(C)C2)n1 (stereo unspecified) | – | · | · | · | · | –[9.04 µM]
COc1ccc(-c2cc(C(=O)Oc3ccc([N+](=O)[O-])cc3)c3ccccc3n2)cc1 | ? | – | – | – | ? | ?
CCOc1ccccc1NC(=O)c1ccc2nc[nH]c2c1 | – | – | – | – | – | –
CCc1nc(N)nc(N)c1-c1ccc(N(C)Cc2ccccc2)c([N+](=O)[O-])c1 | 0.651µM | – | · | · | – | 4.61µM
COc1cccc(-c2cc(=O)c3cc(NC(C)=O)ccc3[nH]2)c1 | 16.4µM | – | – | – | – | ?
CCOC(=O)c1c(-c2cccc([N+](=O)[O-])c2)csc1NC(=O)C1CC1 | 21µM | – | – | – | – | 18µM
SMILES | TDP1 cell noCPT | PLK1 PBD inh | KAT2A inh | TDP1 inh | VDR inh | TDP1 cell CPT
Cc1ccc(S(=O)(=O)N2C3CC(c4ccccc4)N(S(=O)(=O)c4cccc(Cl)c4)CC3C(=O)C[C@H]2c2ccccc2)cc1 (stereo partly specified) | – | – | · | · | · | –
C=CCn1c(-c2ccccc2)n[nH]c1=S | ? | 8.4µM | – | – | – | ?
CCCCCCCC/C=C\CCCCCCCC(=O)NCc1ccc(O)c(OC)c1 | ? | · | – | – | – | 3.3µM
O=C(CCCCn1c(=O)c2ccccc2n(CC(=O)Nc2cccc(F)c2)c1=O)NCCc1ccccc1 | – | · | – | – | – | –
O=S(=O)(c1ccc2c(c1)OCCO2)N1CCN(S(=O)(=O)c2cc(F)c(F)cc2F)CC1 | · | · | · | – | · | ·
CCCCOC(=O)C[N+](C)(C)CCOC1CC2CCC1(C)C2(C)C (stereo unspecified) | 1.8µM | – | – | – | – | 2.1µM
CC[C@@H](c1ccccc1)n1c(=O)n2n(c1=O)[C@H]1[C@H](O)[C@H]3O[C@@H]3/C(=N/OCc3ccccc3)[C@@H]1CC2 | · | · | · | –[21 µM] | · | ·
CCC(=O)N[C@@H]1c2ccccc2C2(CCN(Cc3ccccn3)CC2)[C@H]1OC | – | · | · | · | · | –
COc1ccc(N(CC(=O)Nc2cc(C)ccc2C)S(=O)(=O)c2ccccc2[N+](=O)[O-])c(OC)c1 | 12µM | 12µM | – | – | – | ?
CC(C)(OC1OC(CO)C(O)C(O)C1O)[C@H]1Oc2ccc3ccc(=O)oc3c2[C@H]1O (stereo partly specified) | – | – | – | – | – | –
COc1ccc(C(=O)NCc2nnc(SCC(=O)Nc3cc(OC)ccc3OC)o2)cc1 | – | – | – | – | – | –
COc1ccc(-c2onc(C)c2C)cc1S(=O)(=O)N1CCN(c2cc(C)ccc2C)CC1 | 21µM | · | – | – | – | ?
COc1ccc(Cn2cc(CN3CC(N4CCN(Cc5ccccc5F)CC4)CS3(=O)=O)nn2)cc1 (stereo unspecified) | 20.6µM | – | · | · | · | ?
O=C(Nc1cccnc1)c1ccc(Oc2ccccc2)cc1 | ? | – | – | – | – | 23µM
Cc1ccc(-c2nc3cccnc3s2)cc1NC(=O)Cc1ccccc1 | ? | · | – | – | – | ?
N#CCN(CC#N)C(=O)C1c2ccccc2Oc2ccccc21 | ? | 24µM | – | – | – | ?
CC(=O)c1cccc(NC(=O)COC(=O)c2ccccc2OCc2cccc(Br)c2)c1 | – | · | · | · | · | –
COc1cc(OC)c2ccc(=O)oc2c1C(CC(=O)N1CCCCC1)c1ccc2c(c1)OCO2 (stereo unspecified) | · | · | · | – | – | ·
COC(=O)c1cc2c([nH]c3ccccc32)c(C)n1 | · | · | – | – | · | ·
CCCCNC(=O)NS(=O)(=O)c1ccc(NC(=O)CCC(=O)c2cccs2)cc1 | – | – | – | · | – | –
COc1ccc(C)cc1-n1c(-c2ccc(Cl)cc2)cc2c1CC(C)(C)CC2=O | 14.6µM | · | – | – | – | ?
O=C(NC1C=CS(=O)(=O)C1)c1sc2ccccc2c1Cl (stereo unspecified) | 23.1µM | – | – | – | – | ?
